Assay results published in PubChem BioAssay (NCI).
Values joined by “and” are separate entries in the source; they are usually repeats but may differ in a detail not shown here. Equal values may be shown once. This is part of a sample that, as a whole, favours compounds with a hit. Of some 79,000 tested, about 15% had one in any assay. More than one record can exist for a structure, and the calls need not agree. Active and inactive are the calls of the source. Rule as the data show it: active = growth inhibition above about 70%; inactive = the rest.

Legend:
[1] = NCI Yeast Anticancer Drug Screen. Data for the rad18 strain (AID 177); settings: S. cerevisiae rad18 mutant growth inhibition, stronger effect = higher value
In short: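 Test articles were incubated with altered yeast defective in DNA damage repair. Results are given as inhibition of growth versus vehicle.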

[2] = NCI Yeast Anticancer Drug Screen. Data for the wt1 strain (AID 149);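 also: 0% = growth of vehicle-treated wt1 cultures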; settings: S. cerevisiae wt1 strain (SPY 50644) growth inhibition, stronger effect = higher value
In short: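 wt1 yeast, compound-treated; % growth inhibition vs vehicle control.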

[3] = NCI Yeast Anticancer Drug Screen. Data for the rad50EPP+ strain (AID 151);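 also: 0% = growth of vehicle-treated control cultures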; settings: S. cerevisiae rad50 mutant strain, stronger effect = higher value
In short: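 In this screen, rad50EPP+ yeast were exposed to compounds. Growth inhibition was scored against vehicle-treated controls.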

[4] = NCI Yeast Anticancer Drug Screen. Data for the mgt1 strain (AID 153); settings: S. cerevisiae mgt1 mutant growth inhibition, stronger effect = higher value
In short: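 mgt1 strain exposed; growth vs vehicle control recorded as inhibition.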

[5] = NCI Yeast Anticancer Drug Screen. Data for the rad50 strain (AID 155);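 also: 0% = growth of vehicle-only cultures of the same strain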; settings: S. cerevisiae rad50 strain growth inhibition, stronger effect = higher value
In short: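 Genetically altered yeast (DNA repair pathway); compound treatment; growth inhibition vs vehicle ctrl.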

[6] = NCI Yeast Anticancer Drug Screen. Data for the mec2-1 strain (AID 157); settings: S. cerevisiae mec2-1 strain, stronger effect = higher value
In short: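 Vehicle-treated cultures served as reference for growth inhibition of compound-exposed mec2-1 yeast.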

[7] = NCI Yeast Anticancer Drug Screen. Data for the rad14 strain (AID 159);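 also: 0% = growth of vehicle-treated control cultures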; settings: S. cerevisiae rad14 strain growth inhibition, stronger effect = higher value
In short: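 Test compounds were applied to a repair-deficient yeast strain. Its growth was then compared with that of cultures given vehicle alone, and inhibition was expressed relative to those controls.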

[8] = NCI Yeast Anticancer Drug Screen. Data for the sgs1 mgt1 strain (AID 161);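 also: 0% = growth of cultures given vehicle only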; settings: S. cerevisiae sgs1 mgt1 strain, stronger effect = higher value
In short: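 Test agents were incubated with a DNA-repair-mutant yeast strain. Growth was then read and compared against vehicle-treated controls.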

[9] = NCI Yeast Anticancer Drug Screen. Data for the CLN2oe strain (AID 163);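 also: 0% = growth of vehicle-only control cultures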; settings: S. cerevisiae CLN2oe strain, stronger effect = higher value
In short: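 Inhibition relative to vehicle-treated yeast is reported. Cells: strain with genetic alteration in cell-cycle control, grown with compound.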

[10] = NCI Yeast Anticancer Drug Screen. Data for the cln2 rad14 strain (AID 165);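 also: 0% = growth equal to vehicle treated cultures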; settings: S. cerevisiae cln2 rad14 strain, stronger effect = higher value
In short: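 Each compound was tested on cln2 rad14 yeast. Inhibition of growth was calculated against vehicle-exposed controls.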

[11] = NCI Yeast Anticancer Drug Screen. Data for the bub3 strain (AID 167); settings: S. cerevisiae bub3 mutant strain, stronger effect = higher value
In short: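 Yeast carrying a defined mutation is treated with each compound, and growth is compared with that of vehicle-exposed cells to give inhibition.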

[12] = NCI Yeast Anticancer Drug Screen. Data for the wt2 strain (AID 169);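 also: 0% = growth of vehicle-treated yeast cultures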; settings: S. cerevisiae wt2 strain growth inhibition, stronger effect = higher value
In short: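 Inhibition of yeast growth was determined after compound treatment, normalised to controls receiving only vehicle.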

[13] = NCI Yeast Anticancer Drug Screen. Data for the mlh1 strain (AID 171);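 also: 0% = growth of vehicle-treated control cultures of the same strain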; settings: S. cerevisiae mlh1 strain growth inhibition, stronger effect = higher value
In short: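 Vehicle-normalised growth inhibition of a repair- or checkpoint-altered yeast strain following compound treatment.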

[14] = NCI Yeast Anticancer Drug Screen. Data for the sgs1 strain (AID 173);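 also: 0% = growth of vehicle-only control cultures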; settings: S. cerevisiae sgs1 mutant, stronger effect = higher value
In short: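 Screen format: yeast with repair or checkpoint alterations, compound exposure, growth read relative to vehicle.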

[15] = NCI Yeast Anticancer Drug Screen. Data for the rad52 strain (AID 147);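 also: 0% = growth of vehicle-treated control cultures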; settings: S. cerevisiae rad52 mutant growth inhibition, stronger effect = higher value
In short: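 Vehicle-treated cultures served as the reference for growth inhibition of compound-exposed yeast bearing a DNA repair mutation.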

[16] = NCI Yeast Anticancer Drug Screen. Data for the mlh1 rad18 strain (AID 175); settings: S. cerevisiae mlh1 rad18 strain growth inhibition, stronger effect = higher value
In short: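 Vehicle-treated cultures served as the reference for growth inhibition in a yeast strain carrying DNA damage repair alterations exposed to each compound.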

[17] = at 5.0 µM (retest, dose inferred, filed as 0.5)
[18] = at 50.0 µM (retest, dose inferred, filed as 5.0)

Measured: growth inhibition

Cc1cccc2c1nc1ccc(Cl)cc1[n+]2C
active: [1]; at 11.0 µM 91% | [1]; at 33.0 µM 97% | [1]; at 100.0 µM 96%

CCCCOCn1c(=O)[nH]c(=O)c2cc(Br)ccc21
inactive: [2]; at 1.2 µM -37% | [2]; at 3.7 µM -18% | [2]; at 11.0 µM -58% | [2]; at 33.0 µM -44% | [2]; at 100.0 µM -39% | [3]; at 1.2 µM -59% | [3]; at 3.7 µM -71% | [3]; at 11.0 µM -50% | [3]; at 33.0 µM -61% | [3]; at 100.0 µM -92% | [4]; at 1.2 µM -52% | [4]; at 3.7 µM -36% | [4]; at 11.0 µM -47% | [4]; at 33.0 µM -32% | [4]; at 100.0 µM -32% | [5]; at 1.2 µM -35% | [5]; at 3.7 µM -26% | [5]; [17] 21% | [5]; at 11.0 µM -10% | [5]; at 33.0 µM -24% | [5]; [18] 22% | [5]; at 50.0 µM 18.7% | [5]; at 100.0 µM -15% | [6]; at 1.2 µM -1% | [6]; at 3.7 µM 6% | [6]; [17] 14% | [6]; at 11.0 µM 2% | [6]; at 33.0 µM 11% | [6]; [18] 11% | [6]; at 50.0 µM 4.05% | [6]; at 100.0 µM -5% | [7]; at 1.2 µM -22% | [7]; at 3.7 µM -50% | [7]; at 11.0 µM -39% | [7]; at 33.0 µM -35% | [7]; at 100.0 µM -42% | [8]; [17] 59% | [9]; at 1.2 µM -20% | [9]; at 3.7 µM -11% | [9]; at 11.0 µM -38% | [9]; at 33.0 µM -21% | [9]; at 100.0 µM -29% | [10]; [17] 32% | [10]; at 50.0 µM 17.8% | [11]; at 1.2 µM -46% | [11]; at 3.7 µM -36% | [11]; [17] 23% | [11]; at 11.0 µM -35% | [11]; at 33.0 µM -39% | [11]; at 100.0 µM -33% | [12]; at 1.2 µM -21% | [12]; at 3.7 µM -20% | [12]; at 11.0 µM -21% | [12]; at 33.0 µM -19% | [12]; at 100.0 µM 0% | [13]; at 1.2 µM -48% | [13]; at 3.7 µM -48% | [13]; at 11.0 µM -41% | [13]; at 33.0 µM -41% | [13]; at 100.0 µM -62% | [14]; at 1.2 µM -18% | [14]; at 3.7 µM -7% | [14]; at 11.0 µM -16% | [14]; at 33.0 µM -18% | [14]; at 100.0 µM -8%
active: [8]; [18] 91% | [8]; at 50.0 µM 90.2% | [10]; [18] 86% | [11]; [18] 92% | [11]; at 50.0 µM 82.2%

Cc1ccc(Sc2ccccc2N)cc1
95% (active) and 62% (inactive): [5]; [18]
active: [15]; at 100.0 µM 98% | [3]; at 100.0 µM 93% | [4]; at 100.0 µM 98% | [5]; at 50.0 µM 90.5% | [5]; at 100.0 µM 98% | [6]; at 50.0 µM 92.3% | [6]; at 100.0 µM 98% | [8]; [18] 91% and 73% | [8]; at 50.0 µM 93.2% | [9]; at 100.0 µM 98% | [10]; at 50.0 µM 91.7% | [11]; [18] 94% and 81% | [11]; at 50.0 µM 92% | [11]; at 100.0 µM 98% | [12]; at 100.0 µM 98% | [13]; at 100.0 µM 98% | [14]; at 100.0 µM 98% | [16]; [18] 90% and 73% | [16]; at 50.0 µM 90.5% and 91% | [1]; at 100.0 µM 98%
94% (active) and 67% (inactive): [10]; [18]
95% (active) and 64% (inactive): [6]; [18]
inactive: [15]; at 1.2 µM 9% | [15]; at 3.7 µM -3% | [15]; at 11.0 µM -13% | [15]; at 33.0 µM 45% | [3]; at 1.2 µM 8% | [3]; at 3.7 µM -1% | [3]; at 11.0 µM 16% | [3]; at 33.0 µM 64% | [4]; at 1.2 µM 0% | [4]; at 3.7 µM -17% | [4]; at 11.0 µM -21% | [4]; at 33.0 µM 38% | [5]; at 1.2 µM 0% | [5]; at 3.7 µM -3% | [5]; [17] 31% and 32% | [5]; at 11.0 µM -12% | [5]; at 33.0 µM 17% | [6]; at 1.2 µM -30% | [6]; at 3.7 µM -18% | [6]; [17] 50% and 23% | [6]; at 11.0 µM -32% | [6]; at 33.0 µM 25% | [8]; [17] -5% and 43% | [9]; at 1.2 µM 22% | [9]; at 3.7 µM 12% | [9]; at 11.0 µM -3% | [9]; at 33.0 µM 46% | [10]; [17] 42% and 29% | [11]; at 1.2 µM -6% | [11]; at 3.7 µM -2% | [11]; [17] 34% and 40% | [11]; at 11.0 µM -10% | [11]; at 33.0 µM 24% | [12]; at 1.2 µM -16% | [12]; at 3.7 µM -2% | [12]; at 11.0 µM -17% | [12]; at 33.0 µM 35% | [13]; at 1.2 µM 5% | [13]; at 3.7 µM -6% | [13]; at 11.0 µM 14% | [13]; at 33.0 µM 57% | [14]; at 1.2 µM 8% | [14]; at 3.7 µM -2% | [14]; at 11.0 µM -3% | [14]; at 33.0 µM 51% | [16]; [17] 32% and 37% | [1]; at 1.2 µM -16% | [1]; at 3.7 µM -13% | [1]; at 11.0 µM -21% | [1]; at 33.0 µM 12%
